Results on 93 molecules are retold here after PubChem BioAssay AID485346 (Sanford-Burnham Center for Chemical Genomics, 2010).

SMILES strings stand for the structures. Among all 330,000 compounds or so, about 10,000 (3%) were called active.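 How the source made its calls: active means inhibition of at least 50% at 8 µM in the primary screen; inactive means the rest.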 Many of the other results were omitted from the sample, so actives are more common in it than they were.

For this experiment, the target named is Protein Mdm4 (Homo sapiens) + E3 ubiquitin-protein ligase Mdm2 (Homo sapiens) (UniProt O15151+Q00987). Put plainly: disruptors of Mdm2/MdmX RING complex – cell-based, luminescence, split luciferase, SaOS-2, uHTS, primary screen (AID 485346). Conditions: SaOS-2 split-luciferase Mdm2/MdmX complementation, at 8 µM, hits give high values.
Chain of Protein Mdm4 (Homo sapiens) + E3 ubiquitin-protein ligase Mdm2 (Homo sapiens) (O15151 whole entry, looked up): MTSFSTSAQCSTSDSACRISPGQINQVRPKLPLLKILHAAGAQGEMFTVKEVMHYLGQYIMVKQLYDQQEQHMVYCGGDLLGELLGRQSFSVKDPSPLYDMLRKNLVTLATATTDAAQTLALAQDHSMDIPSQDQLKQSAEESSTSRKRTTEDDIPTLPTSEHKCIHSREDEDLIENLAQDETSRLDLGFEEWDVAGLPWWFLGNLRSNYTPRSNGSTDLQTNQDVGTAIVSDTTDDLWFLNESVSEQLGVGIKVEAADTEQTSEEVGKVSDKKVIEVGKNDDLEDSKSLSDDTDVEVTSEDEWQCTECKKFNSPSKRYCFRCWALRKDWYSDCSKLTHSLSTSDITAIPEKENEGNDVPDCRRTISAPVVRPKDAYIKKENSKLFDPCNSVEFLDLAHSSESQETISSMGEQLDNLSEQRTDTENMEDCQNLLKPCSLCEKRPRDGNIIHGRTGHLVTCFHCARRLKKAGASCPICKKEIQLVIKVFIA
Chain of Protein Mdm4 (Homo sapiens) + E3 ubiquitin-protein ligase Mdm2 (Homo sapiens) (Q00987 whole entry, looked up): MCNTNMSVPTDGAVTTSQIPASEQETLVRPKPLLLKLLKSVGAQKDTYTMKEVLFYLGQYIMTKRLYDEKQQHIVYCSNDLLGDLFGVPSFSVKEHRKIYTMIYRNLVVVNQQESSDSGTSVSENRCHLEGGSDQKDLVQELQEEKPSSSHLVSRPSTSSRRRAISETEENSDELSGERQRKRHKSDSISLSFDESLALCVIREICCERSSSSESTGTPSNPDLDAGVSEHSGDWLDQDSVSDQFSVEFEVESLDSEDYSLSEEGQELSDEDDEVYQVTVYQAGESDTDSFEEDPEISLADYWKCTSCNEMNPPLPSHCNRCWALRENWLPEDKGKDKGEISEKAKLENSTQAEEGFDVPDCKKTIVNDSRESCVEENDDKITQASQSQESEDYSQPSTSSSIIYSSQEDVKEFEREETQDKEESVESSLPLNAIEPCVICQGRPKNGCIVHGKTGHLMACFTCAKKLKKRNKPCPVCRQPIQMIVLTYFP
Take `CC(=O)NCCc1ccc(S(=O)(=O)Nc2ccc(C)c(S(=O)(=O)N3CCOCC3)c2)cc1`: the inhibition is 2.62% (inactive).
`CCOC(=O)[C@H]1[C@H]2COc3ccc(OC)cc3[C@@H]2N2C(=O)c3ccc(F)cc3NC(=O)[C@@]12C`: the inhibition is 17.8% (inactive).
For `COc1cc(N=Cc2c(O)c3ccccc3oc2=O)c(OC)cc1Cl`, the inhibition was 20.6% (inactive).
Take `O=C1NCCn2nc3ccccc3c21`: the inhibition is 16.4% (inactive).
Regarding `Cc1c(C=O)c2ccccn2c1C(=O)c1ccncc1`, the inhibition is 22.9% (inactive).
Consider `O=C(c1[nH]ncc1-c1ccc(Cl)cc1)C1CO1` (stereo not drawn), for which the inhibition is 78.2% (active).
Take `Cc1cccc(-c2oc3ccc(-c4ccc5c(c4)OCO5)cc3c2C#Cc2cncn2C)c1`: the inhibition is 62.2% (active).
`CC(NC(=O)c1ccccc1F)c1cccc2ccccc12` (stereo not drawn): the inhibition is 3.89% (inactive).
Regarding `CCSc1nc(O)c(C(c2cccc(OC)c2)c2c(O)nc(SCC)[nH]c2=O)c(=O)[nH]1`, the inhibition was -27.3% (inactive).
Regarding `COc1ccc(-n2nc3c(N4CCC(C(=O)NCc5ccccc5)CC4)nnc(C)c3c2C)cc1`, the inhibition is 40.9% (inactive).
The result for `Cc1cc(C(=O)CSc2nc(N)cc(=O)[nH]2)c(C)n1Cc1ccco1` reads 22.2% (inactive); that for `Cn1nnnc1-c1cc(Cl)cc(Cl)c1`, 16.3% (inactive); that for `COc1ccc(CC(=O)NCc2nnc(SCC(=O)Nc3ncc(C)s3)n2C)cc1`, 6.63% (inactive).
For the molecule `CC(C)(C)OC(=O)N1CCC(NC(=O)c2[nH]cnc2C(=O)N[C@@H](Cc2ccccc2)C(=O)OCc2ccccc2)CC1`, the inhibition was 65.6% (active).
As to `CC1=C(C)CC(C(=O)NNC(=O)c2csc3c2CCC(C(C)(C)C)C3)C(C(=O)O)C1` (stereo not drawn), the inhibition is 7.93% (inactive).
As to `CC(C)=CCc1c(O)c(CC=C(C)C)c2occ(-c3ccc(O)cc3)c(=O)c2c1O`, the inhibition is 45.8% (inactive).
As for `COc1ccc(C2c3[nH]c4ccccc4c3C[C@H]3C(=O)N(CC(C)C)CC(=O)N23)c(OC)c1` (stereo partly drawn), the figure is 13.6% (inactive); as for `C[C@@H](NC(=O)OC(C)(C)C)c1nnc(S(=O)(=O)Cc2ccccc2)o1`, 53.4% (active).
The result for `O=C(OCc1cc(=O)n2ccsc2n1)C1(c2ccc(Cl)cc2)CC1` reads -13.2% (inactive).
For `O=C(Nc1ccc2sc3ccccc3c(=O)c2c1)c1ccccc1Cl`, the inhibition was -48% (inactive).
For the molecule `Cc1ccc(S(=O)(=O)N(C)c2ccc(OCC(=O)OCc3ccc(C#N)cc3)cc2)cc1`, the inhibition is 1.14% (inactive).
For `CCN(C(=O)Cc1c(C(=O)O)n(CC)c2ccccc12)c1ccccc1C`, the inhibition is 13.2% (inactive).
The result for `O=[N+]([O-])c1c(NCCO)cc(Sc2nc3ccccc3s2)c2nonc12` reads 50.1% (active).
In the case of `C=C(C)COc1ccc(-c2ncncc2-c2ccc(OC)cc2)c(O)c1`, the inhibition is 29.3% (inactive).
The result for `COc1ccc2[nH]c(=O)c(CN(Cc3cccnc3)S(=O)(=O)c3ccccc3F)cc2c1` reads 63.9% (active).
`O=C(Nc1ccnn1C1CCN(C/C=C/c2ccc(F)cc2)CC1)C1CCCC1`: the inhibition was 22.3% (inactive).
For `O=C(CNC1CCCCC1)NCC1(c2ccccc2)CCCC1`, the inhibition is 2.11% (inactive).
On to `CN(c1ccc(OCC(=O)NC2=NCCS2)cc1)S(=O)(=O)c1ccc(F)cc1`, for which the inhibition is -19.2% (inactive).
Turning to `C=CCO/N=C(\C)c1c(O)c(C)c(-c2ccccc2)n(-c2ccccc2)c1=O`, the inhibition was 9.07% (inactive).
Turning to `Cc1cccc(CN2CCC(CNC(=O)Nc3ccc(F)c(Cl)c3)CC2)c1`, the inhibition is 51.6% (active).
As for `O=C(NCc1ccccc1)c1ccc(S(=O)(=O)Nc2cccc(C(F)(F)F)c2)cc1`, the figure is 25.2% (inactive); as for `O=C(CCc1ccccc1Cl)Nc1ccc(S(=O)(=O)Nc2nccs2)cc1`, 7.38% (inactive); as for `CSc1nnc(NC(=O)c2nc(S(=O)(=O)Cc3ccc(C)cc3)ncc2Cl)s1`, 98.2% (active).
For the molecule `COc1ccc(CN2CCN(C(=O)CCC(=O)Nc3nnc(C(C)C)s3)CC2)cc1F`, the inhibition was 16.8% (inactive).
The result for `COc1ccc(CNc2nnnn2C)cc1` reads -2.21% (inactive).
As to `Cc1ccc(-n2c(SCC(=O)NCc3ccc4c(c3)OCO4)nnc2-c2cccnc2)c(C)c1`, the inhibition is 1.7% (inactive).
With `Cc1cc(O)cc(O)c1C(=O)Cc1cnn(-c2ccccc2)c1`, the inhibition is -9.6% (inactive).
The result for `CC(=O)N(CCCN(C)C)c1nc2ccc(C)cc2s1` reads -16.8% (inactive); that for `COc1ccccc1NC(=O)CCC(=O)N1CC(C)Oc2ccc(C)cc21` (stereo not drawn), 13.9% (inactive).
Regarding `O=C(CN1C(=O)c2ccccc2S1(=O)=O)N1CCc2ccccc21`, the inhibition is 68% (active).
As to `CC(OC(=O)CCc1nc(=O)c2ccccc2n1C)C(=O)NCc1ccc2c(c1)OCO2` (stereo not drawn), the inhibition is -11.9% (inactive).
In the case of `CC1(C)Cc2nc3sc4c(SCC(=O)NC(c5ccccc5)c5ccccc5)ncnc4c3cc2CO1`, the inhibition is 71.8% (active).
As to `CCOC(=O)C1(CCOc2ccccc2)CCN(Cc2ccc(C#CCCO)cc2)CC1`, the inhibition is 27.4% (inactive).
Consider `CN(C)CCCSc1ccccc1NC(=O)/C=C/c1ccccc1`, for which the inhibition is -28.9% (inactive).
The result for `Cc1c(Br)c([N+](=O)[O-])nn1CC(=O)Nc1sc2c(c1C(=O)OC(C)C)CCC(C)C2` (stereo not drawn) reads 23.2% (inactive).
In the case of `CCCNC(=O)OC[C@H]1O[C@H](CCO/N=C/[C@@H](NS(=O)(=O)c2ccc(C)cc2)[C@H](C)/C=C/CC(=O)OC)C=C[C@@H]1Oc1ccc(OC)cc1`, the inhibition is 20.8% (inactive).
The result for `CNC1(c2nnnn2-c2c(C)cccc2C)CCOC(C)(C)C1` (stereo not drawn) reads 1.22% (inactive); that for `COc1cc2[nH]c(=S)n(Cc3ccc(C)o3)c(=O)c2cc1OC`, 2.31% (inactive).
With `C[C@H](CO)N1C[C@H](C)[C@@H](CN(C)S(=O)(=O)c2ccc(F)cc2)Oc2ccc(NC(=O)CCC(F)(F)F)cc2C1=O`, the inhibition was -5.06% (inactive).
Take `COc1ccc(N2CCN(S(=O)(=O)CCNC(=O)C34CC5CC(CC(C5)C3)C4)CC2)cc1`: the inhibition is 17.2% (inactive).
In the case of `C/C(=N\NC(=O)c1ccc(NS(=O)(=O)c2cccs2)cc1)c1ccc2ccccc2c1`, the inhibition was -6.93% (inactive).
Take `COc1ccc(C)cc1-n1nnnc1SCc1nc2ccccc2c(=O)[nH]1`: the inhibition was 18.2% (inactive).
With `CC(=O)NC(Cc1ccccc1)C(=O)NC1CCN(c2ncccc2[N+](=O)[O-])CC1` (stereo not drawn), the inhibition is 20.8% (inactive).
Regarding `O=C(Nc1ccc(C(=O)N2CCOCC2)cc1)Nc1cccc(C(F)(F)F)c1`, the inhibition was 54.6% (active).
As for `O=C(C1CC(=O)N(C2CCCC2)C1)N1CCN(c2cccc(C(F)(F)F)c2)CC1` (stereo not drawn), the figure is 4.03% (inactive); as for `COc1ccc2sc(N(CCCN(C)C)C(=O)c3ccc(S(=O)(=O)N(C)C4CCCCC4)cc3)nc2c1`, 19.3% (inactive); as for `Cc1cc(NS(=O)(=O)c2ccc(NC(=O)c3cccc(OC(F)F)c3)cc2)nc(C)n1`, -4.83% (inactive).
As for `CCOc1ccccc1C(=O)NC1CC2CCCC(C1)N2Cc1ccccc1` (stereo not drawn), the inhibition is -3.94% (inactive).
Turning to `Cc1nc2ccccc2c(=O)n1NC(=O)c1ccccc1`, the inhibition was -5.89% (inactive).
In the case of `C=CCN(CC=C)S(=O)(=O)c1ccc(C(=O)Nc2nc3c(s2)CCc2ccccc2-3)cc1`, the inhibition was 58.5% (active).
Take `Cc1ccc(S(=O)(=O)N2[C@@H](c3ccc(Br)cc3)C(C(=O)O)=C[C@H]2CC2CCCC2)cc1`: the inhibition was 30.4% (inactive).
With `CCCCNc1c(-c2ccc(OC)c(Sc3ccc(OC)cc3)c2)nc2ccc(Cl)cn12`, the inhibition was 41.1% (inactive).
`N#CC1=C(N)Oc2cc(O)ccc2C1C1CCCCC1` (stereo not drawn): the inhibition is 64.7% (active).
As for `N#Cc1ncc(C(F)(F)F)cc1Oc1cccnc1`, the figure is -4.54% (inactive).
In the case of `C=CCN1C(=O)C(O)(CC(=O)c2ccc(Cl)cc2)c2ccccc21` (stereo not drawn), the inhibition is 4.99% (inactive).
The result for `COc1ccc(NC(=O)c2ccco2)cc1NC(=O)c1ccc(C#N)cc1F` reads 5.85% (inactive).
For `C=CCC(CC=C)(C(N)=O)c1ccccc1`, the inhibition was 11.4% (inactive).
For the molecule `COc1ccc(-c2cc(-c3ccc(N)cc3)nc(N)c2C#N)cc1OC`, the inhibition was 32.6% (inactive).
In the case of `CC(=O)c1cc(NC(=O)c2ccccc2)c(=O)oc1/C=C/N(C)C`, the inhibition is -7.04% (inactive).
Turning to `CN(C)/C=C(/C(=O)c1ccccc1Cl)S(C)(=O)=O`, the inhibition was -2.89% (inactive).
As for `Cc1ccc2[nH]c(=O)c(CN(CC3COCCO3)C(=O)Nc3ccccc3C)cc2c1` (stereo not drawn), the figure is 6.03% (inactive).
Regarding `CC(C(=O)Nc1ccc(O)c(C(=O)O)c1)N1C(=O)/C(=C/c2cccs2)SC1=S` (stereo not drawn), the inhibition was 7.51% (inactive).
In the case of `O=C(COC(=O)/C=C/c1ccc(Br)o1)Nc1cccc(S(=O)(=O)N2CCOCC2)c1`, the inhibition was 26.4% (inactive).
As for `CC(C)(C)c1ccc(/C=C/C(=O)Nc2ncccn2)cc1`, the inhibition is -199% (inactive).
With `O=C(NCc1ccc2c(c1)OCO2)c1c(O)nc2sccn2c1=O`, the inhibition is 16.7% (inactive).
In the case of `CCOC(=O)C1=C(C)N=c2s/c(=C\C(=O)OC)c(=O)n2C1c1ccc(OC)cc1` (stereo not drawn), the inhibition is 12.2% (inactive).
The result for `CCN(CC(=O)NCCCN1CCOCC1)S(=O)(=O)c1cc(Cl)ccc1Cl` reads 20.3% (inactive); that for `O=C(N[C@@H](Cc1ccccc1)C(=O)OCc1ccccc1)c1nc[nH]c1C(=O)NC1CCNCC1`, 20.5% (inactive); that for `O=C(/C=C/c1ccc(Cl)c([N+](=O)[O-])c1)c1cccnc1`, 84.3% (active).
`C=C1CCC(N(O)c2cc(C)on2)C(=C)CCC2C1CC2(C)C` (stereo not drawn): the inhibition is -8.29% (inactive).
Turning to `COc1cc(/C=C2/SC(=S)N(Cc3ccccc3)C2=O)cc(OC)c1O`, the inhibition was 11.8% (inactive).
With `C=CCn1c(-c2ccccc2OCC)n[nH]c1=S`, the inhibition was 18.7% (inactive).
With `Cn1c(=O)n(C)c2cc(C(=O)Nc3ccc4c(c3)OCO4)ccc21`, the inhibition is 60.2% (active).
Turning to `Cn1c(=O)n(C)c2cc(C(=O)Nc3ccc(Br)cc3)ccc21`, the inhibition is 56.8% (active).
As to `Nc1nonc1-n1nnc(C(=O)N/N=C/c2ccccc2O)c1CN1CCCC1`, the inhibition is 52.8% (active).
The result for `CCN1C(=O)/C(=C\N2CCN(c3cccc(Cl)c3)CC2)SC1=S` reads 64.2% (active); that for `COc1cc(C(=O)OCC(=O)NC23CC4CC(CC(C4)C2)C3)cc(OC)c1OC`, 11.3% (inactive).
For `CCOC(=O)/C(=C\c1ccc([N+](=O)[O-])cc1)C(=O)c1cc(C(C)=O)c(Nc2ccccc2)s1`, the inhibition was 99.3% (active).
Take `Cc1ccc(S(=O)(=O)N(C)CC(=O)NCCc2c[nH]c3ccccc23)cc1`: the inhibition is 6.29% (inactive).
For `O=C(CCCCCN1C(=O)c2cccc3cccc(c23)C1=O)NCc1ccco1`, the inhibition was 2.52% (inactive).
For `O=c1[nH]c(/C=C/c2cccc(Br)c2)nc2ccccc12`, the inhibition was 48.2% (inactive).
For the molecule `Cc1cccn2c(=O)c3cc(C(=O)NCCN4CCOCC4)c(=N)n(Cc4cccnc4)c3nc12`, the inhibition is 52.7% (active).
The result for `Cc1ccc(CNC(=O)c2ccc(CS(=O)Cc3cccc(Cl)c3)o2)cc1` (stereo not drawn) reads -2.29% (inactive).
